Results as given in PubChem BioAssay (EPA / NIEHS).
Values joined by “and” are separate entries in the source; they are usually repeats but may differ in a detail not shown here. Equal values may be shown once. Some compounds were tested as several samples or in several runs, with calls that do not always agree. Active and inactive are the calls of the source. How the source made its calls: active means hit-call score of the fitted dose curve at least 0.9, where 1 is the maximum; inactive means score below 0.9.

Read-out: Thrombomodulin, THBD (gene 7056)
Experiment: BSK_LPS_Thrombomodulin: BioMAP Diversity Plus: LPS Assay for Thrombomodulin Biomarker Activity (AID 2284296)
Settings: primary human HUVEC with PBMC
Method in brief: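 Thrombomodulin on the surface of LPS-activated endothelial/PBMC co-cultures was quantified by ELISA at 24 hours post-dosing, with DMSO as baseline. Parallel SRB total-protein staining flagged overt cytotoxicity.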

SMILES | outcome | AC50
O=C(O)C(F)(F)C(F)(F)C(F)(F)C(F)(F)C(F)(F)C(F)(F)C(F)(F)C(F)(F)F | inactive | 
O=C(O)C(F)(F)C(F)(F)C(F)(F)C(F)(F)C(F)(F)F | inactive | 
O=S(=O)(O)C(F)(F)C(F)(F)C(F)(F)C(F)(F)C(F)(F)C(F)(F)F | inactive | 
O=S(=O)(O)C(F)(F)C(F)(F)C(F)(F)C(F)(F)F | inactive | 
NS(=O)(=O)C(F)(F)C(F)(F)C(F)(F)C(F)(F)C(F)(F)C(F)(F)C(F)(F)C(F)(F)F | inactive | 14.5 µM (active)
COc1ccc(O)c(C(C)(C)C)c1 | inactive | 
O=C(O)C(F)(F)C(F)(F)C(F)(F)C(F)(F)C(F)(F)C(F)(F)C(F)(F)C(F)(F)C(F)(F)F |  | 51.4 µM (active) and 54.9 µM (active)

Tested on: not listed separately
Experiment: IUF_NPC2c_oligodendrocyte_migration_120hr: Leibniz Research Institute for Environmental Medicine (IUF) 120-hour Neural Progenitor Cell Migration Assay for Oligodendrocyte Migration (NPC2c) (AID 2284297)
Settings: not given
Experimental: IUF_NPC2-5 is a cell-based, multiplexed assay that uses hNPC, a human primary neural progenitor cells, with measurements taken at 72 or 120 hours after chemical dosing in a 96-well plate. Human neural progenitor cells (hNPC) are generated from human fetal brain cortex at gestational week (GW) 16-19. In the neural progenitor cell migration and differentiation assay (NPC2-5), hNPCs grown as spheres are plated on an extracellular matrix and migrate and differentiate out of the sphere core. The processes radial glia migration, neuronal and oligodendrocyte migration as well as neuronal differentiation, neuronal morphology and oligodendrocyte differentiation are studied using automated phase contrast imaging and automated fluorescence imaging in combination with high content image analysis. In parallel, the cell viability is assessed using an alamar blue viability assay and the cytotoxicity using a lactate dehydrogenase dependent membrane integrity assay.IUF_NPC2b_oligodendrocyte_migration_120hr is one of 12 assay components measured from the IUF_NPC2-5 assay. Oligodendrocyte migration distance at 120 hr is the mean distance of all oligodendrocytes from the edge of the sphere core to each individual oligodendrocyte (see IUF_NPC5_oligodendrocyte_differentiation_120hr). Oligodendrocyte migration is normalized to radial glia migration distance at 120 hr.Data from the IUF_NPC2c_oligodendrocyte_migration_120hr component was analyzed at the endpoint IUF_NPC2c_oligodendrocyte_migration_120hr in the positive analysis fitting direction relative to DMSO as the negative control and baseline of activity. Using a type of migration reporter, gain or loss-of-signal activity can be used to understand developmental effects.
Culture protocol: After the cell expansion period the cells are cultured for up to four weeks in which they are passaged every week as described in 3.6. Between one to three days after passaging spheres at a size of 0.3 mm are picked for the test method. For the assessment of neural progenitor cell migration and differentiation, the spheres are plated on poly-D-lysine/laminin coated 96-well flat bottom plates in differentiation medium (N2) to initiate migration and differentiation. Thereby one 0.3 mm big sphere is plated in the middle of a well. The differentiation medium consists of DMEM and Ham's F12 at a ratio of 3 to 1 supplemented with 1% N2 and 1% penicillin and streptomycin. Within 5 days NPCs radially migrate out of the sphere core and differentiate into radial glia cells (nestin positive), neurons (TUBB3 positive), oligodendrocytes (O4 positive) and astrocytes (GFAP positive). Cultivation during the test method is performed at 37C and 5% CO2 at a ph of 7.2-7.6.Exposure: 0.3 mm big hNPC are plated in the already prepared test conditions. […] Therefore, half of the test condition solution (e.g. solvent control or compound dilution) is replaced by freshly prepared test condition solution.Test Method: Migration distance and cytotoxicity is determined after 72 hours based on brightfield images of each well. […] On the ICC images, migration after 120 hours, neuronal and oligodendrocyte number, neuronal morphology and neuron/oligodendrocyte specific migration is assessed. immunocytochemical staining (ICC) generates an image for each sphere. The plates are scanned using an automated high content imaging device and all nuclei and their positions are determined automatically based on their intensity and size. […]

SMILES | outcome | AC50
C=CC(N)=O | inactive | 
CO/C=C(/C(=O)OC)c1ccccc1COc1cccc(C(F)(F)F)n1 |  | 34.6 µM (active)
O=S(=O)(O)C(F)(F)C(F)(F)C(F)(F)C(F)(F)C(F)(F)C(F)(F)F | inactive | 
O=S(=O)(O)C(F)(F)C(F)(F)C(F)(F)C(F)(F)F | inactive | 
CCOP(=S)(OCC)SCSC(C)(C)C | inactive | 

Tested on: not listed separately
Experiment: IUF_NPC2a_radial_glia_migration_120hr: Leibniz Research Institute for Environmental Medicine (IUF) 120-hour Neural Progenitor Cell Migration Assay for Radial Glia Migration (NPC2a) (AID 2284298)
Settings: not given
Method in brief: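 Migration distance in um, sphere core edge to migration-area edge, derived by nuclei-density algorithm from Hoechst images after 120 h compound exposure. Primary hNPC spheres differentiated on poly-D-lysine/laminin in N2 medium, 37C; medium half-replaced day 3.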

SMILES | outcome | AC50
C=CC(N)=O | inactive | 
CO/C=C(/C(=O)OC)c1ccccc1COc1cccc(C(F)(F)F)n1 |  | 33 µM (active)
O=S(=O)(O)C(F)(F)C(F)(F)C(F)(F)C(F)(F)C(F)(F)C(F)(F)F | inactive | 
O=S(=O)(O)C(F)(F)C(F)(F)C(F)(F)C(F)(F)F | inactive | 
CCOP(=S)(OCC)SCSC(C)(C)C | inactive | 

Tested on: not listed separately
Experiment: IUF_NPC2a_radial_glia_migration_72hr: Leibniz Research Institute for Environmental Medicine (IUF) 72-hour Neural Progenitor Cell Migration Assay for Radial Glia Migration (NPC2a) (AID 2284299)
Settings: not given
Method in brief: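 Spheres of human primary neural progenitors migrate on poly-D-lysine/laminin under compound exposure at 37C, 5% CO2. The 72 h radial glia migration distance comes from brightfield images, measured manually.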

SMILES | outcome | AC50
C=CC(N)=O | inactive | 
CO/C=C(/C(=O)OC)c1ccccc1COc1cccc(C(F)(F)F)n1 |  | 50 µM (active)
O=S(=O)(O)C(F)(F)C(F)(F)C(F)(F)C(F)(F)C(F)(F)C(F)(F)F | inactive | 
O=S(=O)(O)C(F)(F)C(F)(F)C(F)(F)C(F)(F)F | inactive | 
CCOP(=S)(OCC)SCSC(C)(C)C | inactive | 

Tested on: not listed separately
Experiment: IUF_NPC2b_neuronal_migration_120hr: Leibniz Research Institute for Environmental Medicine (IUF) 120-hour Neural Progenitor Cell Migration Assay for Neuron Migration (NPC2b) (AID 2284300)
Settings: not given
Method in brief: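 TUBB3-positive neurons are imaged after 120 h of differentiation, and their mean distance from the sphere edge is normalised to radial glia migration. Single 0.3 mm fetal hNPC spheres on poly-D-lysine/laminin received 7 compound concentrations, ≤0.1% DMSO, refreshed at day 3.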

SMILES | outcome | AC50
C=CC(N)=O | inactive | 
CO/C=C(/C(=O)OC)c1ccccc1COc1cccc(C(F)(F)F)n1 |  | 50 µM (active)
O=S(=O)(O)C(F)(F)C(F)(F)C(F)(F)C(F)(F)C(F)(F)C(F)(F)F | inactive | 
O=S(=O)(O)C(F)(F)C(F)(F)C(F)(F)C(F)(F)F | inactive | 
CCOP(=S)(OCC)SCSC(C)(C)C | inactive | 

Tested on: not listed separately
Experiment: IUF_NPC3_neuronal_differentiation_120hr: Leibniz Research Institute for Environmental Medicine (IUF) 120-hour Neuronal Differentiation Assay (NPC3) (AID 2284301)
Settings: not given
Method in brief: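 Value is percent TUBB3-positive neurons among Hoechst-stained nuclei in the migration area, scored by trained CNN after 120 h differentiation. Primary hNPC spheres on poly-D-lysine/laminin, N2 medium, continuous dosing from day 0, half-refeed day 3; DMSO reference.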

SMILES | outcome | AC50
C=CC(N)=O | inactive | 
CO/C=C(/C(=O)OC)c1ccccc1COc1cccc(C(F)(F)F)n1 |  | 22.2 µM (active)
O=S(=O)(O)C(F)(F)C(F)(F)C(F)(F)C(F)(F)C(F)(F)C(F)(F)F | inactive | 
O=S(=O)(O)C(F)(F)C(F)(F)C(F)(F)C(F)(F)F | inactive | 
CCOP(=S)(OCC)SCSC(C)(C)C | inactive | 

Tested on: not listed separately
Experiment: IUF_NPC4_neurite_length_120hr: Leibniz Research Institute for Environmental Medicine (IUF) 120-hour Neuronal Morphology Assay for Neurite Length (NPC4) (AID 2284302)
Settings: not given
Method in brief: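 Neurite length, the mean in um across TUBB3-stained neurons, is derived by skeletonization of high-content images after 120 h differentiation. Compound exposure, 7 concentrations plus solvent control, ran from plating of hNPC spheres on poly-D-lysine/laminin, with medium half-replaced on day 3.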

SMILES | outcome | AC50
C=CC(N)=O | inactive | 
CO/C=C(/C(=O)OC)c1ccccc1COc1cccc(C(F)(F)F)n1 |  | 19.7 µM (active)
O=S(=O)(O)C(F)(F)C(F)(F)C(F)(F)C(F)(F)C(F)(F)C(F)(F)F | inactive | 
O=S(=O)(O)C(F)(F)C(F)(F)C(F)(F)C(F)(F)F | inactive | 
CCOP(=S)(OCC)SCSC(C)(C)C | inactive | 
